Compound activity (PubChem)
CHX counter: counter-screen for Shiga toxin inhibitors: cycloheximide protein synthesis inhibition. 12% of 300,000 active. cell reporter, cycloheximide protein synthesis inhibition counterscreen. AID 2314. max response, %; in the data active = max response mostly above about 13%, no sharp cut-off; inactive = mostly below about 14%; note: read at 38.3 µM for the half of the compounds with a filed dose
SARS PLP yeast: blocks SARS-CoV papain-like protease in a yeast assay | AID 485353 | 0.19% of 330,000 active | Potency, µM (top dose mostly 32.9 µM), hits mostly activators | S. cerevisiae expressing SARS-CoV PLpro, growth rescue; calls by dose curve; note: nearly all actives have a fitted effect of over 55% in size
Shiga inhibitor: Shiga toxin inhibition; AID 2315; 9.2% of 290,000 active; inhibition, % at 38.7 µM; Vero cells, Shiga toxin protein synthesis inhibition reporter; in the data active = inhibition mostly above about 28%, no sharp cut-off; inactive = mostly below about 43%
AMA1-RON2 inh: disrupts binding of P. falciparum AMA1 to RON2; AlphaScreen AMA1-biotinylated RON2 peptide binding; Potency, µM (top dose mostly 58.2 µM), hits mostly inhibitors; 0.2% of 360,000 active; note: nearly all actives have a fitted effect of over 45% in size
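AMA1 (3D7) with his tag at 25 nM final met compounds first, then biotinylated RON2 peptide at 25 nM; detection used donor plus acceptor beads, 10 µg/mL apiece, read by AlphaScreen after 30 min at room temperature.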
Pf growth 96h: P. falciparum growth inhibition at 96 hours | Potency, µM (top dose mostly 28.7 µM), hits mostly inhibitors | 6.9% of 320,000 active | P. falciparum luciferase reporter growth, 96 h
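Plates of compound plus infected erythrocytes (2% hematocrit, 0.05% parasitemia final) incubate 96 hours, 37 C, 5% CO2. Detection reagent added; reduced luminescence from the parasites' luciferase reporter flags inhibition.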
Pf growth 48h: inhibits P. falciparum growth in the first generation, 48 h | P. falciparum luciferase growth in erythrocytes, 48 h | Potency, µM (series often up to 28.7 µM), hits mostly inhibitors | 5.9% of 310,000 active | AID 504832
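A one-generation exposure of luciferase-tagged malaria parasites in RPMI 1640/Albumax erythrocyte culture, 37 C and 5% CO2. Inhibition is inferred from decreased luminescence after adding detection reagent.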
Large screens that a line does not name were inactive. Shown are actives, neighbours in structure and some others; about 19% of the full set was active somewhere. Unless noted, calls come from the whole dose curve; as a rule, active = well fitted curve in the direction sought with a large enough effect; inconclusive = small, poorly fitted or top-dose-only effect, or another doubt; inactive = no such curve, though single readings can be large; an effect the other way counts as inactive or inconclusive.

CN(c1cccc(Cl)c1)S(=O)(=O)c1cccc(C(=O)Nc2nc3ccccc3[nH]2)c1	CHX counter 24.2, Pf growth 96h inconclusive, Pf growth 48h 14.7µM
CCCNNC(=O)C(O)(c1ccccc1)c1ccccc1	Pf growth 96h 10µM
S=C1NC2(CCCCC2)NN1c1ccccc1	none
CCCOP(=O)(OCCC)c1c([N+](=O)[O-])cc(C(F)(F)F)cc1[N+](=O)[O-]	Pf growth 96h 9.3µM (no result: Pf growth 48h)
CC(=O)N(CCc1ccccc1C)Cc1cc2ccc(C)cc2[nH]c1=O	none
CC1(C)SC(=Nc2ccccc2)N(S(=O)(=O)c2ccccc2)C1=O	none
CCCNC(=O)c1ccc(N2CCC3(CC2)CC(c2cccc(Br)c2)=NO3)c(NC(=O)c2cccc(OC)c2)c1	Pf growth 96h 8.3µM, Pf growth 48h inconclusive (no result: CHX counter, Shiga inhibitor)
COc1ccc(-c2nsc(C(=O)N(c3ccc(F)cc3)C(C(=O)NC3CCCC3)c3ccc(OC)cc3)c2N)cc1 (centres undefined)	Pf growth 48h 2.62µM (no result: Pf growth 96h)
O=C(Nc1nc2ccccc2[nH]1)c1ccccc1	CHX counter 17.0 (no result: Pf growth 96h)
Cc1ccc(-c2nc3c(c(=O)[nH]c(=O)n3Cc3ccccc3)n2Cc2ccccc2)o1	Pf growth 96h inconclusive, Pf growth 48h 5.86µM
COC(=O)C(O)(c1ccc(NC(=O)c2cccs2)c(C)c1)C(F)(F)F (centres undefined)	none
CCS(=O)(=O)NC(C)C(c1cccs1)N1CCN(c2ccc(OC)cc2)CC1 (centres undefined)	none
CC(=O)NCc1nc2ccccc2n1Cc1ccccc1F	Pf growth 96h 2.1µM
O=C(Nc1nc2ccccc2n1CCOc1ccccc1)c1ccco1	CHX counter 48, Pf growth 96h 2.9µM, Pf growth 48h 2.9µM
O=C(N/N=C/C1C(c2ccccc2)C1(Cl)Cl)c1cccc(Cl)c1 (centres undefined)	CHX counter 40, Shiga inhibitor 49
C#CCOc1ccccc1CNC1CCN(Cc2ccccc2)CC1	Pf growth 96h 13µM, Pf growth 48h 9.3µM
COc1ccc(NC(=O)/C=C/c2ccccc2)c([N+](=O)[O-])c1	CHX counter 65, Shiga inhibitor 126, Pf growth 96h inconclusive
COc1ccc(OC)c(/C=N/NC(=O)c2cc3c(OC)cccc3[nH]2)c1	none
COc1ccc(N(C(=O)c2ccccc2C)S(=O)(=O)c2cccs2)cc1	Pf growth 96h 8.3µM, Pf growth 48h inconclusive
Cc1ccc(C(=O)CSc2nnc(-c3ccco3)n2Cc2ccccc2)cc1	CHX counter 22, Pf growth 96h 7.4µM
COc1cc(OC)c(C(=O)Nc2cccnc2)cc1OC	Pf growth 96h inconclusive
CC(C)n1nc(C(=O)Nc2nc3ccccc3[nH]2)c2ccccc2c1=O	Pf growth 96h inconclusive
Cc1cc(C(=O)NC(C)C2CCCO2)cs1 (centres undefined)	none
CCCC(=O)Nc1ccc(NC(=O)Cc2ccccc2)cn1	none (no result: Pf growth 96h)
O=C(Nc1ccccn1)c1cccs1	CHX counter 51.7, Shiga inhibitor 75.6 (no result: SARS PLP yeast)
CCCc1cnc(N2CCN(C(=O)c3ccc(F)cc3)CC2)nc1	Pf growth 96h inconclusive, Pf growth 48h inconclusive
Cc1ccc(NCCC(=O)c2ccccc2)cc1Cl	CHX counter 15.1, Shiga inhibitor 42.6
O=C(c1ccc(C(F)(F)F)cc1)C1CCCN(C(=O)CN2C(=O)CSC2=O)C1 (centres undefined)	CHX counter 25, Shiga inhibitor 53
Cc1ccc(NC(=O)Nc2cccc(F)c2)nc1	CHX counter 26, Pf growth 96h inconclusive
COc1ccc(S(=O)(=O)N2CCOCC2)cc1NC(=O)COc1ccc(C)cc1	none (no result: CHX counter, Shiga inhibitor, Pf growth 96h, Pf growth 48h)
CCNc1nc(NC(C)C)nc(Oc2ccc(OCCOc3ccccc3)nn2)n1	Pf growth 48h inconclusive (no result: Pf growth 96h)
O=C(Nc1cccnc1Cl)c1cccs1	none
CC(=O)c1ccc(Oc2ccc(C(C)=O)cc2)cc1	CHX counter 17.3, Pf growth 96h inconclusive
O=c1c2ccccc2sn1-c1ccc(F)cc1	Pf growth 96h inconclusive, Pf growth 48h 10µM (no result: CHX counter, Shiga inhibitor)
CC(C)(CC(=O)O)CC(=O)NNc1ncccc1C#N	Pf growth 48h 4.1µM
Cc1csc(SC(C)c2nc3scc(-c4ccccc4)c3c(=O)[nH]2)n1 (centres undefined)	none
CCOC(=O)c1nnn(-c2nonc2N)c1CN1CCc2ccccc2C1	none (no result: Pf growth 96h)
Cc1cc(C(=O)CSc2nnnn2-c2ccccc2)c(C)n1CCc1ccccc1	none (no result: Pf growth 48h)
CC1(C)CC(=O)C2=C(C1)OC(N)=C(C#N)C2c1cc2c(cc1[N+](=O)[O-])OCO2 (centres undefined)	AMA1-RON2 inh inconclusive
C=CCOc1ccc(C(=O)CC)cc1OC	none
COc1cccc(/C=C/c2nc(S(=O)(=O)c3ccccc3)c(N(C)C)o2)c1	Pf growth 96h inconclusive, Pf growth 48h 10.4µM
O=C(Nc1cccnc1)c1cc(Br)c(Br)s1	Pf growth 96h 12µM, Pf growth 48h inconclusive (no result: CHX counter, Shiga inhibitor)
CC(=O)NC(c1ccccc1)c1nc(-c2cc3ccccc3o2)cs1 (centres undefined)	none (no result: CHX counter, SARS PLP yeast, Shiga inhibitor, Pf growth 96h, Pf growth 48h)
CCOP(=O)(OCC)c1nc(-c2ccccc2)oc1NCc1ccccc1	Pf growth 96h 2.6µM, Pf growth 48h 7.4µM
COc1cc(/C=N/N=C2\CC3CCC2(C)C3(C)C)ccc1O (centres undefined)	Pf growth 96h inconclusive (no result: SARS PLP yeast)
CCCNC(=S)Nc1cc2oc3ccccc3c2cc1OC	Pf growth 96h 3.29µM, Pf growth 48h inconclusive
COc1cccc(/C=C/C(=C2/C(=O)N(c3ccccc3)N=C2C)c2ccc(C)cc2)c1OC	none
CC(=O)NS(=O)(=O)c1ccc(NC(=O)c2ccc(S(=O)(=O)N3CCCC3)cc2)cc1	none (no result: CHX counter, Shiga inhibitor)
Cc1ccc(CNC(=O)c2ccc(N3CCC4(CC3)CC(c3ccccc3)=NO4)c(NC(=O)c3ccc(Cl)c([N+](=O)[O-])c3)c2)cc1	Pf growth 96h inconclusive, Pf growth 48h inconclusive (no result: CHX counter, Shiga inhibitor)
Cc1sc2nc3n(c(=O)c2c1C)NC(=O)CC3	Pf growth 48h inconclusive
COc1ccc(CN2CCCC(N3CCN(c4ccc(OC)cc4)CC3)C2)cc1 (centres undefined)	none
Cc1cc(C)cc(N(C(=O)c2snc(C(N)=O)c2N)C(C(=O)NCC2CCCO2)c2ccc(C)o2)c1 (centres undefined)	Pf growth 96h inconclusive, Pf growth 48h inconclusive
CCOC(=O)c1ccc(NC(=O)NCc2c(C)nn(CC)c2C)cc1	Pf growth 48h inconclusive
O=C1N/C(=N\N=C\c2cccs2)SC1Cc1ccc(Cl)cc1 (centres undefined)	Pf growth 96h 0.74µM, Pf growth 48h inconclusive
